These results are taken from PubChem BioAssay (NCATS).

Structures are written as SMILES. “And” between values parts separate entries of the source, which are not always exact repeats. Equal entries are not always repeated. Inconclusive results are not listed. A number with no mark means an inactive call. The source made the active and inactive calls. Calls follow the shape of the dose curve; as a rule, active = well fitted curve in the direction sought with a large enough effect; inconclusive = small, poorly fitted or top-dose-only effect, or another doubt; inactive = no such curve, though single readings can be large; an effect the other way counts as inactive or inconclusive.

In experiment [1] the test system is MKL-1. Kind of experiment: qHTS assay to identify novel small-molecules to repurpose for Merkel cell carcinoma treatment (AID 1296009). Also: nearly all actives have a fitted effect of over 60% in size. Also: potency is read from the fitted curve at half-maximal effect. As to conditions: MCC and control cell lines, CellTiter-Glo viability, 72 h; series mostly up to 46 µM. The method, boiled down:
(§1)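 Cell viability measured by CellTiter-Glo following 72 hr compound treatment at 37 degree celsius, with NPC and MIPE libraries tested in 8- and 11-point concentration series.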
For orientation: In qHTS, concentration-response curves come from the screen itself.

In experiment [2] the test system is MKL-2. Described as above. As to conditions: MCC and control cell lines, CellTiter-Glo viability, 72 h; series mostly up to 46 µM. The method, boiled down: as §1
In general terms: Cellular ATP, detected with luciferase, serves as a proxy for viable cell number.

Experiment [3] has as its system UISO. The description is as above. As to conditions: MCC and control cell lines, CellTiter-Glo viability, 72 h; series mostly up to 46 µM. The method, boiled down:
as §1

In experiment [4] the test system is WaGa. The experiment is described as above. As to conditions: MCC and control cell lines, CellTiter-Glo viability, 72 h; series mostly up to 46 µM. The method, boiled down: as §1
Experiment [5] concerns C33A. Kind of experiment: Primary qHTS to identify gynecologic anti-cancer compounds using libraries of approved drugs and bioactive compounds (AID 1345084). Also: nearly all actives have a fitted effect of over 55% in size. Also: potency is read from the fitted curve at half-maximal effect. As to conditions: Gynecologic cancer cell panel viability, ATPlite luminescence, 48 h; series mostly up to 57.5 µM. The method, boiled down:
(§2)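 ATP-based viability (ATPlite), 1,000 cells/well, 16 h pre-incubation, 48 h compound at 37 C, 5% CO2, 15 min RT before read.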

Experiment [6] concerns CASKI. The experiment is described as above. As to conditions: Gynecologic cancer cell panel viability, ATPlite luminescence, 48 h; series mostly up to 57.5 µM. The method, boiled down:
as §2

The test system of experiment [7] is Es-2. Described as above. As to conditions: Gynecologic cancer cell panel viability, ATPlite luminescence, 48 h; series mostly up to 57.5 µM. An outline of the steps: as §2
Experiment [8] has as its system HeLa. The description is as above. As to conditions: Gynecologic cancer cell panel viability, ATPlite luminescence, 48 h; series mostly up to 57.5 µM. The method, boiled down: as §2
The test system of experiment [9] is Hek293T. Described as above. As to conditions: Gynecologic cancer cell panel viability, ATPlite luminescence, 48 h, control line for the selectivity index; series mostly up to 57.5 µM. The method, boiled down: as §2
For experiment [10], the system named is JEG-3. The description is as above. As to conditions: Gynecologic cancer cell panel viability, ATPlite luminescence, 48 h; series mostly up to 57.5 µM. The method, boiled down:
as §2

The test system of experiment [11] is OV90. Described as above. As to conditions: Gynecologic cancer cell panel viability, ATPlite luminescence, 48 h; series mostly up to 57.5 µM. An outline of the steps:
as §2

Experiment [12] concerns PA-1. The description is as above. As to conditions: Gynecologic cancer cell panel viability, ATPlite luminescence, 48 h; series mostly up to 57.5 µM. The method, boiled down:
as §2

In experiment [13] the test system is SKOV3. The experiment is described as above. As to conditions: Gynecologic cancer cell panel viability, ATPlite luminescence, 48 h; series mostly up to 57.5 µM. An outline of the steps:
as §2

Experiment [14] relates to Tov-21-G. The experiment is described as above. As to conditions: Gynecologic cancer cell panel viability, ATPlite luminescence, 48 h; series mostly up to 57.5 µM. The method, boiled down:
as §2

For experiment [15], the system named is Tov112D. The experiment is described as above. As to conditions: Gynecologic cancer cell panel viability, ATPlite luminescence, 48 h; series mostly up to 57.5 µM. An outline of the steps:
as §2

Experiment [16] deals with CAOV3. Described as above. As to conditions: Gynecologic cancer cell panel viability, ATPlite luminescence, 48 h; series mostly up to 57.5 µM. An outline of the steps: as §2
Experiment [17] deals with NIH3T3. Kind of experiment: qHTS assay to identify novel small-molecules to repurpose for Merkel cell carcinoma treatment (AID 1296009). Also: nearly all actives have a fitted effect of over 60% in size. Also: potency is read from the fitted curve at half-maximal effect. As to conditions: MCC and control cell lines, CellTiter-Glo viability, 72 h; at 44.8 µM (top of the series) unless noted. An outline of the steps: as §1
Experiment [18] is described as follows: qHTS assay to identify inhibitors of the type 1 interferon - major histocompatibility complex class I in skeletal muscle: Counter screen cell viability and HiBit confirmation (AID 1347412). Also: nearly all actives have a fitted effect of over 60% in size. Also: potency is read from the fitted curve at half-maximal effect. As to conditions: iHSKM muscle cells + IFN-b, HiBiT or CellTiter-Glo, 24 h. The method, boiled down: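 After 24 h with human IFN-beta (4 ng/ml) and compound titrations (top 46 uM final, 1:3, 12 points), HLA-B HiBit myoblasts were lysed for either Nano-Glo HiBiT luminescence or CellTiter Glo viability on paired plates.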

The nature of experiment [19]: Drug repurposing screens with cells derived from glioblastoma tumor samples (AID 1345199). Also: nearly all actives have a fitted effect of over 40% in size. As to conditions: GBM patient neurospheres viability, ATP luminescence, 48 h. An outline of the steps: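 Primary testing used CD133+ neurospheres from four GBM patients, seven concentrations, 48 h exposure and ATP-based viability; confirmation added three slower-growing patient lines.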
% is scaled to controls: 0 for no effect and ±100 for the full control effect.

Consider `O=C(CCN1CCN(C(=O)OCc2cc(Cl)cc(Cl)c2)CC1)c1ccc2[nH]c(=O)oc2c1`, for which the Potency result in [1], in experiment [2], in experiment [3], in experiment [4], in [5] and in [6] was “inactive” in each case. Also, the Potency result in experiment [7], in experiment [8], in experiment [9], in experiment [10], in [11] and in [12] was “inactive” each time. Further, the Potency result in [13], in experiment [14] and in experiment [15] was “inactive” in each case.

With `Cc1cccc(Nc2nc(-c3ccncc3)cs2)c1`, the Potency result in [1], in experiment [2], in experiment [4], in experiment [5], in [16] and in experiment [7] was “inactive” throughout. Further, the Potency result in experiment [8] and in experiment [14] was “inactive” in each case. The Potency in [3] was 0.935 µM (active).

Consider `CC1(C)Cc2c(sc(NC(=S)NC(=O)c3ccccc3)c2C(=O)O)CO1`, for which the Potency result in [1], in experiment [3] and in experiment [4] was “inactive” each time. Also, the call in [17] was inactive.

For `O=c1c(-c2ccc(O)cc2)coc2cc(OC3O[C@H](CO)[C@H](O)[C@H](O)[C@H]3O)cc(O)c12` (some centres not stated), the Potency result in experiment [1], in [2] and in experiment [4] was “inactive” each time.

As to `Cc1c[nH]c(C=C2C(=O)Nc3ccccc32)c1CCC(=O)O`, the Potency result in [1], in [2] and in [4] was “inactive” each time.

As to `O=C(CCCCCCC(=O)Nc1ccccc1)NO`, the Potency in experiment [1] is 2.99 µM (active) and 5.9 µM (active); in experiment [2] it was 1.88 µM (active) and 3.32 µM (active); in [3], 14.8 µM (active); in experiment [5], 6.31 µM (active) and 14.1 µM (active); in experiment [7], 7.08 µM (active) and 12.6 µM (active); in experiment [8], 8.91 µM (active) and 10 µM (active). Also, the Potency is 3.98 µM (active) and 8.91 µM (active) in experiment [10]; 3.16 µM (active) and 12.6 µM (active) in [13]; 11.2 µM (active) and 5.01 µM (active) in [14]; 7.08 µM (active) and 11.2 µM (active) in experiment [15]; 3.52 µM (active) in experiment [18] (HiBiT). Further, the activity change, negative = inhibition in [18] (Viability, at 45.9 µM (top of the series)) is 2.12%.

`O=c1cc(-c2ccc(O)cc2)oc2cc(O)cc(O)c12`: the Potency in experiment [1] was 2.35 µM (active); in experiment [2] it was 1.66 µM (active); in [4] it was 2.09 µM (active).

Turning to `CC(C)C[C@H](CC(=O)O)C(=O)N[C@@H](Cc1c[nH]c2ccccc12)C(=O)N[C@@H](C)c1ccccc1`, the Potency in experiment [1] was 4.69 µM (active); in experiment [4], 3.32 µM (active). The Potency entry in experiment [3] is “inactive”.

Consider `CC(=O)Oc1cc2c(s1)CCN(C(C(=O)C1CC1)c1ccccc1F)C2` (configuration not stated), for which the Potency in experiment [1] was 11.8 µM (active); in experiment [2], 10.5 µM (active); in experiment [4] it was 10.5 µM (active). Further, the Potency entry in experiment [5], in experiment [6], in experiment [7], in [8], in experiment [9] and in experiment [10] was “inactive” each time. The Potency result in [11], in experiment [12], in experiment [13], in [14] and in [15] was “inactive” throughout. The activity, negative = cell killing is 4.77% in [19] (at 45.9 µM (top of the series), tumour line B); -7.3% in [19] (at 45.9 µM (top of the series), tumour line D); -27.4% in experiment [19] (at 46 µM (top of the series), tumour line A).

For `CC(C)(Cc1ccc2ccccc2c1)NC[C@@H](O)COc1cccc(Cl)c1C#N`, the Potency result in experiment [1] and in experiment [3] was “inactive” each time.

For `O=C(O)c1cc(O)c2c(c1)C(=O)c1cccc(O)c1C2=O`, the Potency result in experiment [1], in experiment [2] and in experiment [4] was “inactive” in each case.

Take `Cc1c(NC(=O)c2ccc(C(C)(C)C)cc2)cccc1-c1cn(C)c(=O)c(Nc2ccc(C(=O)N3CCOCC3)cc2)n1`: the Potency entry in experiment [1], in [2], in experiment [4], in experiment [5], in experiment [16] and in experiment [6] was “inactive” throughout. The Potency entry in [7], in experiment [8], in experiment [9], in experiment [10], in experiment [11] and in experiment [12] was “inactive” each time. Besides, the Potency result in [13], in [14] and in experiment [15] was “inactive” throughout.

Turning to `O=C1NC(=O)C(=Cc2cccc(C(F)(F)F)c2)S1`, the Potency entry in experiment [1], in experiment [2] and in [4] was “inactive” each time.

Regarding `c1cc(-c2sc(-c3ccncc3)c(-c3ccncc3)c2-c2ccncc2)ccn1`, the Potency entry in experiment [1], in [2] and in experiment [4] was “inactive” each time.

Take `O=C(Nc1cccc(Br)c1)c1cccc(S(=O)(=O)N2CCCCCC2)c1`: the Potency result in [1], in experiment [2], in [4], in experiment [8], in [10] and in experiment [14] was “inactive” in each case. For the same compound, in [15], the Potency entry was “inactive”.
